Here are results for 70 molecules from PubChem BioAssay AID456 (Sanford-Burnham Center for Chemical Genomics, 2006).

Screen size: about 10,000 compounds; about 25 (0.2%) were called active. The sample as a whole holds a higher share of actives than the screen did. Entries with a potency or affinity are not part of this list. A number with no mark means an inactive call.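 How the source made its calls: active means top tenth filtered wells with inhibition above zero that passed visual or statistical confirmation; inactive means the rest, including hits rejected on review.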

This test is described as follows: inhibitors of TNFa-induced VCAM-1 surface display, imaging, high-content imaging, pooled HUVEC, TNFa stimulus (AID 456).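 On inhibition: VCAM-1 immunofluorescence minus red nonspecific channel after plate median normalization.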 The note with it: HUVEC TNFa-induced VCAM-1 surface expression, immunofluorescence imaging;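 compounds screened at 5 µM final in the well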.
As for `Cc1cc(=O)n2[nH]c(-c3ccc(Cl)cc3)cc2n1`, the inhibition entry is “inactive”.

For the molecule `CCOC(=O)c1cccc(NC(=O)CSc2nnc(-c3ccoc3C)n2CCOC)c1`, the inhibition result is “inactive”. Consider `CC1Cc2ccccc2N1C(=O)CSc1nnc2n1C(C)(C)Cc1ccccc1-2` (stereo not given), for which the inhibition entry was “inactive”. Take `Cc1c(NC(=O)Cn2nc(C(=O)O)c3ccccc3c2=O)c(=O)n(-c2ccccc2)n1C`: the inhibition entry was “inactive”. In the case of `CCOC(=O)Nc1cc(OCC)c(NC(=O)C2CC2)cc1OCC`, the inhibition entry is “inactive”. For `CCN(CC)C(=O)CSc1nnc([C@@H](N)Cc2ccccc2)o1` the value was “inactive”. As for `O=C(CSc1nnc(-c2ccccc2)o1)N1CCN(c2ccccc2)CC1`, the inhibition entry is “inactive”.

In the case of `O=C(CN(Cc1ccc(F)cc1)C(=O)Cn1nnc2ccccc21)NCC1CCCO1` (stereo not given), the inhibition entry was “inactive”.

On to `CCC(=O)O[C@]1(C(=O)CCl)[C@@H](C)C[C@H]2[C@@H]3CCC4=CC(=O)C=C[C@]4(C)[C@@]3(F)[C@@H](O)C[C@@]21C`, for which the inhibition is 78.5% (active). Consider `Cc1ccc(Cc2c(C)nc3c(C(=O)O)cnn3c2C)cc1`, for which the inhibition result was “inactive”. For `O=C(COC(=O)c1ccc(S(=O)(=O)Nc2ccccc2)cc1)NCCN1C(=O)CSC1=O` the value was “inactive”; for `COc1ccccc1N1CCN(C(=O)c2cc(C3CC3)on2)CC1`, “inactive”; for `CCOC(=O)N1CCN(CC(O)COc2ccccc2C(C)CC)CC1` (stereo not given), “inactive”. `COc1ccc2cc3cc(C(=O)NCC4CCCO4)oc3nc2c1` (stereo not given): the inhibition entry was “inactive”. For `Cc1occc1C(=O)N1CCN(Cc2ccccc2)CC1` the value was “inactive”; for `CCCC1(C(=O)OCC)NC(c2ccc(N(C)C)cc2)C2C(=O)N(c3ccccc3)C(=O)C21` (stereo not given), “inactive”. Turning to `CCOC(=O)c1cc2c(=O)n3ccccc3nc2n(CC(C)C)c1=NC(=O)c1ccco1`, the inhibition result was “inactive”. Regarding `CC(=O)Nc1nc(C)c(-c2csc(Nc3ccc(O)cc3)n2)s1`, the inhibition result was “inactive”. For `CN(C)c1ccc(C(=O)OCC(=O)NC2CCCCC2)cc1` the value was “inactive”; for `C=CCSC1=C(C#N)C(c2ccccc2OCC)CC(=O)N1` (stereo not given), “inactive”; for `N#Cc1c2n(c(=O)[nH]c1=O)CCCCC2`, “inactive”.

Take `CC(=O)OCC(=O)[C@@]1(O)[C@H](C)C[C@H]2[C@@H]3CCC4=CC(=O)C=C[C@]4(C)[C@@]3(F)[C@@H](O)C[C@@]21C`: the inhibition entry is “inactive”. `Cn1c(=O)c2c(nc(SCCCO)n2Cc2ccccc2Cl)n(C)c1=O`: the inhibition entry was “inactive”. For `c1ccc(OCCCn2nnc(-c3cccnc3)n2)cc1` the value was “inactive”.

For the molecule `O=C(NCCN1CCOCC1)c1ccc2c(c1)N(Cc1ccccc1)C(=O)CS2`, the inhibition entry was “inactive”.

Turning to `CCN(CC)CCn1c(=N)n(CCO)c2ccccc21`, the inhibition result was “inactive”. `Cn1c(=O)cc(OCCCC(=O)N2CCCCC2)c2ccccc21`: the inhibition was 102%. The entry for `CN(C)CCCN1c2ccccc2Sc2ccccc21` is “inactive”; for `N#CCCN(Cc1cccnc1)C(=O)Nc1ccc(Cl)c(Cl)c1` it is “inactive”; for `CCOC(=O)c1ccc(NC(=O)CSCc2ccco2)cc1` it is “inactive”. With `O=C(c1cnn2c(C(F)F)cc(-c3ccccc3)nc12)N1CCN2CCCC2C1` (stereo not given), the inhibition entry is “inactive”.

Regarding `Cc1ccc(CCSCC(=O)O)cn1`, the inhibition entry was “inactive”. As to `CC(C(=O)N1c2ccc(F)cc2CCC1C)N1C(=O)c2ccccc2C1=O` (stereo not given), the inhibition result is “inactive”. As to `Cc1cc(-c2ccccc2)c(C#N)c(N)n1`, the inhibition entry is “inactive”. In the case of `CCOC(=O)c1c(NC(=O)CSc2nnc(-c3cccnc3)o2)sc(C)c1C`, the inhibition result is “inactive”. With `CCS(=O)(=O)c1nc2ccccc2n1Cc1ccccc1Cl`, the inhibition entry is “inactive”. As to `COC(=O)c1c(N)sc(C(=O)N2CCOCC2)c1C`, the inhibition entry is “inactive”. For `CN(C)CCCN1c2ccccc2CCc2ccccc21` the value was “inactive”; for `CCOC(=O)N1CCC(N2C(=O)c3ccccc3C2Nc2ccccc2C)CC1` (stereo not given), “inactive”; for `Cc1ccc(-c2ccc(=O)n(CC(=O)NCCCN3CCCCC3C)n2)cc1` (stereo not given), “inactive”. In the case of `CCOc1ccc2ccccc2c1C(=O)N1CCN(c2ccccc2)CC1`, the inhibition entry was “inactive”. The entry for `O=C(NCCN1CCOCC1)C1CC(=O)N(c2ccc(F)c(Cl)c2)C1` (stereo not given) is “inactive”; for `COc1ccccc1N1CCN(C(=O)CSc2nc3ncnc(N)c3[nH]2)CC1` it is “inactive”. On to `COc1ccc(S(=O)(=O)NCC(=O)N(CC(=O)NCC2CCCO2)c2ccccc2C)cc1` (stereo not given), for which the inhibition entry is “inactive”. The entry for `CCCN1CCN(CCCNC(=O)Cn2nc(-c3ccc(Cl)cc3)ccc2=O)CC1` is “inactive”. As to `Cc1nc2ccccn2c(=O)c1CCN1CCC(C(=O)c2ccc(F)cc2)CC1`, the inhibition result was “inactive”. With `Cn1c(-c2ccc(F)cc2)cnc1SCC(=O)Nc1ccccc1N1CCOCC1`, the inhibition entry is “inactive”.

Take `COc1ccc(Cn2c(N)c(C#N)c3nc4ccccc4nc32)cc1OC`: the inhibition entry is “inactive”. In the case of `CC(C)n1c(=NC(=O)c2ccco2)c(C#N)cc2c(=O)n3ccccc3cc21`, the inhibition was 78.9% (active). Regarding `CCOC(=O)c1c(C)oc2ccc(O)c(CN(C)C)c12`, the inhibition result is “inactive”.

Consider `CC1CC(C)CN(Cc2nc3c(c(=O)n(C)c(=O)n3C)n2Cc2ccccc2Cl)C1` (stereo not given), for which the inhibition entry is “inactive”. The entry for `Cc1cc2cc(CN(CC3CCCO3)C(=O)c3cnccn3)c(=O)[nH]c2cc1C` (stereo not given) is “inactive”. Turning to `O=C(CSc1nnnn1Cc1ccccc1)Nc1ccc2c(c1)OCO2`, the inhibition result was “inactive”.

Take `CCn1nnc(NC(=O)c2cc3ccccc3o2)n1`: the inhibition entry is “inactive”. With `COc1ccc(OCC(=O)N2CCN(C(=O)COc3ccc(Br)cc3)CC2)cc1`, the inhibition result is “inactive”.

For `CCOCCCNC(=O)C1CCCN(S(=O)(=O)CC)C1` (stereo not given), the inhibition entry is “inactive”.

Consider `O=C(CN(c1ccccc1)S(=O)(=O)c1ccccc1)N1CCN(Cc2ccc3c(c2)OCO3)CC1`, for which the inhibition result is “inactive”.

Consider `COc1cc2c(C)nc(C)c(C#N)c2cc1OC`, for which the inhibition result is “inactive”.

With `COc1ccc2oc(C)c(C(=O)Cn3ccnc3)c2c1`, the inhibition result is “inactive”. In the case of `C=CCn1c(SCC(=O)NCC2CCCO2)nnc1C1CCCCC1` (stereo not given), the inhibition result was “inactive”. Regarding `COc1ccc(Cl)c(NC(=O)NCCN2CCN(c3ccccc3)CC2)c1`, the inhibition result is “inactive”. For the molecule `COc1ccc(N2CCN(Cc3nc(-c4ccc(Cl)cc4Cl)no3)CC2)cc1`, the inhibition entry is “inactive”. On to `CCCN1C=CC(=C2C(=O)c3ccccc3C2=O)C=C1`, for which the inhibition result is “inactive”. On to `O=C(c1nn2cccnc2c1Cl)N1CCN(c2ccccc2)CC1`, for which the inhibition entry was “inactive”. The entry for `CC(=O)Nc1ccc(Cc2ccncc2)cc1` is “inactive”; for `CCOC(=O)c1ccccc1NC1c2ccccc2C(=O)N1C1CCN(C(=O)OCC)CC1` (stereo not given) it is “inactive”; for `O=S(=O)(c1ccc2ccccc2c1)N1CCCCC1` it is “inactive”. As for `COc1ccc(Br)cc1C1N2CC3(C)CN1CC(C)(C2)C3=O` (stereo not given), the inhibition entry is “inactive”. `Cc1cc(NC(=O)CSc2nnc(COc3cccc(C)c3C)n2Cc2ccco2)no1`: the inhibition entry is “inactive”. On to `CCOc1ccc(-n2cc(C(=O)Nc3cccc(C)n3)c3cc(OC)c(OC)cc3c2=O)cc1`, for which the inhibition result was “inactive”.

One may read the inhibition as the change of the read-out against control, counted positive when it falls.
